The record followed here is PubChem BioAssay (Tox21).

Results filed as inconclusive are left out. Values without a mark were called inactive. Calls of active or inactive are those of the source. Unless noted, calls follow the shape of the dose curve; as a rule, active = well fitted curve in the direction sought with a large enough effect in the repeat runs; inconclusive = weak or mixed curves; inactive = no such curve, though single readings can be large; an effect the other way counts as inactive or inconclusive.

The target of assay [1] is Aryl hydrocarbon receptor (Homo sapiens) (UniProt P35869). The assay is described as follows: qHTS assay to identify small molecule that activate the aryl hydrocarbon receptor (AhR) signaling pathway (AID 743085).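 Also: HG2L7.5c1 human HepG2 liver cells with stably integrated DRE-driven firefly reporter; series mostly up to about 70 µM; nearly all actives have a fitted effect of over 15% in size.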 Summed up:
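Measured in HG2L7.5c1 cells: CellTiter-Fluor signal (30 min incubation, 37C) for viability, then luciferase luminescence (30 min, room temperature). Compound contact time was 24 h at 37C, following a 5 h pre-incubation.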
(Quantitative high-throughput screening tests each substance at several concentrations.)

The nature of assay [2]: qHTS assay to identify small molecule that activate the aryl hydrocarbon receptor (AhR) signaling pathway - cell viability counter screen (AID 743086). Also: series mostly up to about 70 µM; nearly all actives have a fitted effect of over 45% in size. In a few lines: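 Cytotoxicity counter screen: CellTiter-Fluor signal (30 min, 37 C) in 4000 HepG2 cells/well carrying the DRE-luciferase reporter, following 24 h compound exposure at 37 C.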
For assay [3], the target named is Peroxisome proliferator-activated receptor gamma (Homo sapiens) (UniProt P37231). Description: qHTS assay to identify small molecule agonists of the peroxisome proliferator-activated receptor gamma (PPARg) signaling pathway (AID 743094; active = well fitted activation curve with a large enough effect in the signal ratio in the repeat runs, not every such curve was filed as active; the % refers to the signal ratio). Summed up: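 HEK293H PPARg-bla cells, 5 h settle at 37C/5% CO2; compound (DMSO) 17 h, 37C; B/G FRET substrate 1 h RT; fluorescence intensity read-out. qHTS format.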

The nature of assay [4]: qHTS assay to identify small molecule antagonists of the peroxisome proliferator-activated receptor gamma (PPARg) signaling pathway - cell viability counter screen (AID 743194). Also: nearly all actives have a fitted effect of over 55% in size. In a few lines: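 Viability was measured as CellTiter-Glo luminescence in GeneBLAzer PPARg UAS-bla HEK293H cells. These cells had been exposed 17 h at 37 C to compounds together with rosiglitazone at 50 nM final, with the beta-lactamase readout taken in the same wells.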

Assay [5] in a line: qHTS assay for small molecule agonists of the antioxidant response element (ARE) signaling pathway (AID 743202; active = well fitted activation curve with a large enough effect in the signal ratio in the repeat runs, not every such curve was filed as active; the % refers to the signal ratio; also: potency is read from the fitted curve at half-maximal effect). Summed up:
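Beta-lactamase reporter activity, read as fluorescence intensity, reflects ARE/Nrf2 pathway induction in HepG2 cells after 16 h compound exposure at 37 C; substrate loading was 2 h at room temperature.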

Assay [6] is described as follows: qHTS assay for small molecule agonists of the antioxidant response element (ARE) signaling pathway - cell viability counter screen (AID 743203; calls by dose curve; also: nearly all actives have a fitted effect of over 55% in size; also: potency is read from the fitted curve at half-maximal effect). In a few lines:
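Luminescence read-out (CellTiter-Glo, 30 min at room temperature) measured cell viability in the same wells as the ARE beta-lactamase reporter. HepG2 ARE-bla cells were treated with compounds for 16 hrs at 37C/5% CO2.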

Assay [7] can be described thus: qHTS assay for small molecule activators of the heat shock response signaling pathway - cell viability counter screen (AID 743209). Also: nearly all actives have a fitted effect of over 50% in size. Summed up:
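HSE-bla HeLa; 1500 cells/well; overnight 37 C, 5% CO2; compound 5 h 37 C; LiveBLAzer B/G substrate 2.5 h RT; CellTiter-Glo 30 min RT; luminescence.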

A short description of assay [8]: qHTS assay for small molecule activators of the heat shock response signaling pathway (AID 743210; active = well fitted activation curve with a large enough effect in the signal ratio in the repeat runs, with a control signal flat, not every such curve was filed as active; the % refers to the signal ratio;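 also: HeLa cells with beta-lactamase reporter driven by heat shock elements; series mostly up to about 63 µM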). Summed up:
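Fluorescence from a cleaved B/G FRET substrate (2.5 h, room temp) reports HSE-driven beta-lactamase in HeLa cells treated 5 h at 37 C with DMSO-dissolved compounds.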

Assay [9] in a line: qHTS assay to identify aromatase inhibitors - cell viability counter screen (AID 743084).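 Also: cells stimulated with testosterone during compound exposure; nearly all actives have a fitted effect of over 55% in size.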
Assay [10] addresses Peroxisome proliferator-activated receptor gamma (Homo sapiens) (UniProt P37231). Description: qHTS assay to identify small molecule antagonists of the peroxisome proliferator-activated receptor gamma (PPARg) signaling pathway (AID 743191; calls by dose curve; also: nearly all actives have a fitted effect of over 30% in size; also: potency is read from the fitted curve at half-maximal effect). In a few lines:
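Beta-lactamase reporter under UAS control in HEK293H PPARg-bla cells; compound treatment 17 h at 37C. Read-out: fluorescence intensity after 1 h room-temperature incubation with LiveBLAzer B/G FRET substrate.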

Peroxisome proliferator-activated receptor gamma (Homo sapiens), sequence (P37231 whole entry, looked up): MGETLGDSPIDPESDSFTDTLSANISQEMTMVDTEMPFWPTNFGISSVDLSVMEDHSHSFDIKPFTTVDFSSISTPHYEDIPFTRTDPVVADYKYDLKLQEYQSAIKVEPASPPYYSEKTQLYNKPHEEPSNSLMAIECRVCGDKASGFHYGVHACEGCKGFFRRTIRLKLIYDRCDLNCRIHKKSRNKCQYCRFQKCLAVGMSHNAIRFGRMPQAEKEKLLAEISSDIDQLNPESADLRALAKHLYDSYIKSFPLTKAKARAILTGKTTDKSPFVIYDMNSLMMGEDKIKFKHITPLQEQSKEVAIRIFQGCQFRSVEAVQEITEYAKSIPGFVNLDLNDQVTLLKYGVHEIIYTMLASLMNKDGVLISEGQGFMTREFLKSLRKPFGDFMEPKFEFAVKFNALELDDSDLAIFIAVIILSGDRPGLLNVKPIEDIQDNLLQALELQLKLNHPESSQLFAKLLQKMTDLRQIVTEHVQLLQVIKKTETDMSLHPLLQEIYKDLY
Aryl hydrocarbon receptor (Homo sapiens), sequence (P35869 whole entry, looked up): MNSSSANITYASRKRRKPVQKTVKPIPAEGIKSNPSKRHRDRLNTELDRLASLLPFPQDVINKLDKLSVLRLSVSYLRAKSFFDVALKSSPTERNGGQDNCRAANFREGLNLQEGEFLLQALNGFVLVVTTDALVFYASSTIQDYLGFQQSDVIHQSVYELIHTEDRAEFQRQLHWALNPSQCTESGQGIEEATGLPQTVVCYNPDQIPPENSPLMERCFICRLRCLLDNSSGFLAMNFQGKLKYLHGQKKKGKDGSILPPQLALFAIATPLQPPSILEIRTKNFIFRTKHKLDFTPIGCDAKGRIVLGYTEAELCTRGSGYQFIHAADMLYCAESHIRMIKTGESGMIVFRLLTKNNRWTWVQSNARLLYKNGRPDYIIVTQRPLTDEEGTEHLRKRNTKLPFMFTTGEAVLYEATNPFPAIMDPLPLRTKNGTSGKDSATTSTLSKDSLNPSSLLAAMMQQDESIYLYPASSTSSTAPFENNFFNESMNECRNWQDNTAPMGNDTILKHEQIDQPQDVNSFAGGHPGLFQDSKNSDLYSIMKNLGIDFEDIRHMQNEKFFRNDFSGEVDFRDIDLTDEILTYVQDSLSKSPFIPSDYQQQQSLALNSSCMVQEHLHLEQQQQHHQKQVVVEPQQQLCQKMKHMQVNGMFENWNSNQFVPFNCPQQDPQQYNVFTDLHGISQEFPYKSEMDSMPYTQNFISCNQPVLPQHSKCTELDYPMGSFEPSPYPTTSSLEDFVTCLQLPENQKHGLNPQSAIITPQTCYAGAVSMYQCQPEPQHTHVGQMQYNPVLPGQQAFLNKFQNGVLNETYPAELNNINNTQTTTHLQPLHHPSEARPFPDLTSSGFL

In the case of `CCCCC(CC)C(=O)OCCOCCOCCOCCOC(=O)C(CC)CCCC` (stereo not given), the Potency result in assay [1], in [2], in assay [3], in [4], in assay [5] and in assay [6] was “inactive” in each case. Besides, the Potency entry in assay [7] and in assay [8] was “inactive” throughout.

`C1COCO1`: the Potency entry in assay [9], in assay [2], in assay [3], in assay [10], in [5] and in assay [6] was “inactive” throughout. Also, the Potency entry in [7] and in [8] was “inactive” throughout.

Take `O=C(OCCOCCO)c1ccccc1Nc1cccc(C(F)(F)F)c1`: the Potency entry in assay [9], in assay [3], in assay [4], in assay [6], in [7] and in assay [8] was “inactive” in each case.

In the case of `CCC(=O)OC/C=C/c1ccccc1`, the Potency entry in assay [9], in assay [2], in assay [3], in assay [10], in [6] and in [8] was “inactive” throughout.

Consider `COCc1c(C(C)C)nc(C(C)C)c(/C=C/[C@@H](O)C[C@@H](O)CC(=O)O)c1-c1ccc(F)cc1`, for which the Potency entry in assay [9], in [2], in assay [4], in [6], in assay [7] and in [8] was “inactive” throughout.

As for `C=CC(C)=CCC=C(C)C`, the Potency result in assay [9], in assay [2], in [3], in assay [6] and in assay [7] was “inactive” in each case.

Turning to `O=C(/C=C/c1ccccc1)OCCCc1ccccc1`, the Potency result in [9], in assay [2], in [4], in assay [6], in [7] and in assay [8] was “inactive” throughout.

On to `C/C=C(\C)C(=O)OCCC(C)CCC=C(C)C` (stereo not given), for which the Potency entry in assay [9], in assay [2], in [4], in assay [5], in [6] and in assay [7] was “inactive” each time. Moreover, the Potency entry in assay [8] was “inactive”.

As for `Nc1ccc(C(=O)OCCCOC(=O)c2ccc(N)cc2)cc1`, the Potency result in assay [9], in assay [2], in assay [3], in [6], in assay [7] and in assay [8] was “inactive” throughout. Besides, in assay [10], the Potency was 43.6 µM (active).

Consider `CCCOc1ccc(S(=O)(=O)N2CCN(CC)CC2)cc1-c1nc2c(CC)n(Cc3ccccn3)nc2c(=O)[nH]1`, for which the Potency entry in [9], in [4], in [6] and in [8] was “inactive” each time.

Regarding `Nc1ccc(Cl)cc1[N+](=O)[O-]`, the Potency entry in assay [9], in assay [2], in assay [3], in assay [4], in assay [5] and in assay [6] was “inactive” throughout. In assay [7], the Potency entry was “inactive”.

As for `CC[C@H](NC(=O)c1cc(F)ccc1NS(=O)(=O)c1cccc2cccnc12)c1ccccc1`, the Potency entry in assay [9], in assay [2], in assay [4], in assay [6], in [7] and in assay [8] was “inactive” throughout.

`CC(C)C(=O)O`: the Potency result in assay [1], in [2], in assay [3], in assay [10], in assay [4] and in assay [5] was “inactive” in each case. Moreover, the Potency result in assay [6], in assay [7] and in assay [8] was “inactive” each time.

On to `Cc1ccccc1N1C(=O)c2cc(S(N)(=O)=O)c(Cl)cc2NC1C` (stereo not given), for which the Potency result in assay [9], in assay [2], in [3], in [4], in [5] and in [6] was “inactive” in each case. For the same compound, the Potency entry in assay [7] and in [8] was “inactive” throughout.

Turning to `C=C(C)C(=O)OCCOC(=O)CC(C)=O`, the Potency entry in assay [9], in [2], in [3], in assay [10], in [5] and in assay [6] was “inactive” each time. Also, the Potency entry in [7] and in assay [8] was “inactive” throughout.

In the case of `CN(C(=O)C(Cl)Cl)c1ccc(OC(=O)c2ccco2)cc1`, the Potency result in [9], in assay [2], in [3], in assay [4], in assay [6] and in assay [7] was “inactive” each time. In addition, the Potency result in assay [8] was “inactive”.

In the case of `c1cc[c]([Bi]([c]2ccccc2)[c]2ccccc2)cc1`, the Potency result in [9], in [2], in assay [4], in [6] and in [7] was “inactive” throughout.

Take `CN(C)C(=O)Nc1ccc(Oc2ccc(Cl)cc2)cc1`: the Potency entry in assay [9], in assay [2], in [3], in assay [4], in assay [6] and in assay [7] was “inactive” each time. For the same compound, the Potency result in assay [8] was “inactive”. The Potency in assay [5] was 19.3 µM (active).

On to `NCC1CCCC(CN)C1` (stereo not given), for which the Potency entry in assay [9], in [2], in assay [3], in assay [4], in assay [5] and in assay [6] was “inactive” in each case. Also, the Potency entry in assay [7] and in [8] was “inactive” throughout.

Take `O=C(CCCN1CCC(O)(c2ccc(Br)cc2)CC1)c1ccc(F)cc1`: the Potency result in assay [9], in assay [2], in assay [3], in assay [4] and in [8] was “inactive” each time. The Potency in [6] was 29.8 µM (active).

As for `C[C@@H]1C[C@H]2[C@@H]3CCC4=CC(=O)C=C[C@]4(C)[C@@]3(F)[C@@H](O)C[C@]2(C)[C@H]1C(=O)CO`, the Potency entry in assay [9], in assay [2], in [3], in assay [4], in assay [6] and in assay [7] was “inactive” each time. For the same compound, in assay [8], the Potency entry is “inactive”.

In the case of `NC(=O)Nc1ccc(Cl)c(Cl)c1`, the Potency entry in [9], in [2], in assay [3] and in [8] was “inactive” throughout.

`NC(=O)N(O)[C@@H]1COc2cc(OCc3ccccc3)ccc21`: the Potency result in assay [9], in assay [3], in assay [10], in assay [4], in assay [5] and in assay [6] was “inactive” in each case. In addition, in assay [8], the Potency result is “inactive”.

Regarding `O=Cc1c(Cl)cccc1Cl`, the Potency result in assay [9], in [2], in [3], in assay [10], in [6] and in assay [7] was “inactive” throughout. The Potency result in [8] is “inactive”.

With `CO[Si](C)(OC)OC`, the Potency result in assay [9], in [2], in [3], in [5], in assay [6] and in [8] was “inactive” in each case.

For `CC(=O)CC(c1ccc([N+](=O)[O-])cc1)c1c(O)c2ccccc2oc1=O` (stereo not given), the Potency result in assay [9], in assay [2], in assay [10], in assay [5], in [6] and in [8] was “inactive” throughout.

Consider `COC(=O)CC(=O)C(C)(C)C`, for which the Potency entry in assay [9], in assay [2], in assay [3], in [10], in assay [6] and in [7] was “inactive” in each case. For the same compound, the Potency entry in [8] was “inactive”.

As for `COC(=O)c1cc(Cl)ccc1NS(=O)(=O)C(F)(F)F`, the Potency result in [10], in assay [4], in [5], in [6], in assay [7] and in assay [8] was “inactive” each time.

As to `O=C(O)c1c(O)c(-c2ccccc2)nc2ccccc12`, the Potency entry in assay [4], in assay [5], in assay [6], in assay [7] and in [8] was “inactive” in each case.
